Most compounds without a hit are left out; they make up all but 1.5% or so of the library.
GLD-1 TGE inh: GLD-1-TGE RNA interaction inhibition (C. elegans) | purified GLD-1 + fluorescein TGE RNA, fluorescence polarization | inhibition, % at 5.96 µM | 320,000 tested, 0.44% active | AID 2280;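 active means percent inhibition above a per-plate cutoff, the plate mean of test compounds plus 3 SD, cut at about 30% in these data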
eLon inh: inhibits E. coli Lon protease. 360,000 tested, 0.42% active. inhibition, % at 7.94 µM. AID 602123. purified E. coli Lon protease, fluorescence polarization; in the data active means inhibition above about 13%, passing the limit was not always enough
MCL1 BIM primary: disrupts human MCL1 binding to BIM-BH3 peptide. Q07820. GST-MCL1 / FITC-Bim-BH3 fluorescence polarization. inhibition, % at 10.9 µM. 320,000 tested, 0.68% active;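 active means inhibition above the mean inhibition of all tested compounds plus 3 SD, set per campaign, cut at about 40% in these data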;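 further: higher means more loss of mP so more displacement of Bim peptide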
Target sequence (Q07820 whole entry, looked up): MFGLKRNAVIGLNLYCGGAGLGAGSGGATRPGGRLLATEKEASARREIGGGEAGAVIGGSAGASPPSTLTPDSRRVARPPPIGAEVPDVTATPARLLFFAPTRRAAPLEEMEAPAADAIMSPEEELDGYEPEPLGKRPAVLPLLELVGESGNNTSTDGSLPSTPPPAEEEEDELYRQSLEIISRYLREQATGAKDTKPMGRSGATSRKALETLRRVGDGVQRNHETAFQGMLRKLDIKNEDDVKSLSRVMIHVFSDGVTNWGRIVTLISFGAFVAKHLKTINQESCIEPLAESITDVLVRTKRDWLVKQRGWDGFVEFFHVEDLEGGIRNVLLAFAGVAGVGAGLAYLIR
Bcl-xL primary: Bcl-xL (human) inhibition | Q07817 | GST-Bcl-xL / FITC-Bim BH3 peptide fluorescence polarization | inhibition, % at 10.9 µM | 320,000 tested, 0.7% active;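 active means inhibition above the mean of all tested compounds plus 3 SD, cutoff set per campaign, cut at about 30% in these data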;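 further: inhibitors lower millipolarization by displacing the labeled peptide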
Target sequence (Q07817 whole entry, looked up): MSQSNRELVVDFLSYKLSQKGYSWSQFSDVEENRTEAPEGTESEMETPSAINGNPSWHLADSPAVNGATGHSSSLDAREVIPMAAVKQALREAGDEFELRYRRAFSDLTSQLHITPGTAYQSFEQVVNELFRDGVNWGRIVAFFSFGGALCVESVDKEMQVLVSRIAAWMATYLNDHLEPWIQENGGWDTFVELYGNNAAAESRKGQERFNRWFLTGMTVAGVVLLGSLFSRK
MEX-5 binding: C. elegans MEX-5 TCR-2 RNA binding activity | Q9XUB2 | MEX-5/FITC-TCR2 RNA binding, fluorescence polarization; active compounds read low | activity score (negative = inhibition of binding), % at 10 µM | 300,000 tested, 0.38% active;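 active means inhibition past about -25% in most replicates, and total fluorescence under double the plate's negative control median, limit read from the data; inconclusive means replicates evenly split on the limit, or fluorescence at least double controls; inactive means too little inhibition in most replicates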
EBV gp42 block: inhibitors of Epstein-Barr virus glycoprotein 42 | 220,000 tested, 0.42% active | Fluorescence polarization binding assay, mP read-out | inhibition, % (tested at 21.74 µM) | Q1HVG2; in the data active means inhibition above about 50%
Each line names hits and unclear results; the compound was inactive in the other large screens.

CCCC1=NCCn2cccc21	Bcl-xL primary 33
O=C(CN1CCN(c2ccc(F)cc2)CC1)c1ccc(O)cc1O	none (no result: EBV gp42 block)
O=S(=O)(c1cccc(C(F)(F)F)c1)N1CCN(CC(O)COCc2ccccc2)CC1 (stereo unspecified)	none (no result: MCL1 BIM primary, Bcl-xL primary, MEX-5 binding, EBV gp42 block)
CCc1ccccc1NC(=O)C1CCCN(c2ncnc3onc(-c4ccc(F)cc4)c23)C1 (stereo unspecified)	none (no result: EBV gp42 block)
COc1cccc(C(=O)Nc2ccc(Oc3cccc(C(F)(F)F)c3)nc2)c1	none
COc1ccc(C)cc1Nc1n[n+](C)c(-c2c3ccccc3cc3ccccc23)s1	Bcl-xL primary 32 (no result: eLon inh, EBV gp42 block)
COc1cc2c3nnc(-c4ccccc4)c-3cn(Cc3ccc(F)cc3)c2cc1OC	MEX-5 binding -34.4
Cc1nnc(NC(=O)CSc2nnc(Cc3cccn3C)n2-c2ccccc2)s1	none
CN(Cc1ccc(Cl)s1)C(=O)CCl	none
CC(=O)c1ccc2cccc3c2c1N=CN3C	Bcl-xL primary 33.3
CCC(CCC(=O)Nc1cccc([N+](=O)[O-])c1)C(=O)O (stereo unspecified)	none (no result: MEX-5 binding)
COc1ccccc1C(=O)Nc1nnc(-c2ccccc2)s1	Bcl-xL primary 47 (no result: EBV gp42 block)
COc1ccc(CCNc2nc(-c3cccnc3)cs2)cc1OC	EBV gp42 block 138
CCN(c1ccccc1)c1nc(Cl)nc2c1cnn2C	none (no result: GLD-1 TGE inh, MCL1 BIM primary, Bcl-xL primary, MEX-5 binding, EBV gp42 block)
Cc1ccc(C(c2sc3ncnn3c2O)N2CC(C)CC(C)C2)cc1 (stereo unspecified)	Bcl-xL primary 56
Nc1nc(NCCOCCO)nc(NC2CCCCC2)c1[N+](=O)[O-]	none (no result: EBV gp42 block)
O=C(O)CCC(=O)NNc1nc(-c2ccccc2)c2cc(Cl)ccc2n1	MEX-5 binding -44 (no result: EBV gp42 block)
COc1ccc(NC2=Nc3ccccc3N3C2=Nc2c(c(C)nn2-c2ccc(C)cc2)C3c2cccnc2)cc1 (stereo unspecified)	none (no result: MEX-5 binding)
O=C(CCc1nc2ccccc2c(=O)[nH]1)N1CCCc2ccccc21	MCL1 BIM primary 43, Bcl-xL primary 51 (no result: EBV gp42 block)
Cc1ccc2c(c1)CC1(CN2C)C(=O)OC2(CCCCC2)OC1=O	Bcl-xL primary 33
CC(=O)N1c2ccc(S(=O)(=O)N3CCCC(C(=O)Nc4ccc(C)cc4)C3)cc2CC1C (stereo unspecified)	none (no result: GLD-1 TGE inh, MCL1 BIM primary, Bcl-xL primary, MEX-5 binding, EBV gp42 block)
O=C(NCCO)Nc1ccc2nc(-c3ccco3)c(-c3ccco3)nc2c1	GLD-1 TGE inh 78, MCL1 BIM primary 145, Bcl-xL primary 136 (no result: eLon inh, MEX-5 binding)
CCn1c(C)cc(=S)c2ccccc21	MEX-5 binding -51.9
COCCn1c(SCC(=O)NC(=O)Cc2ccccc2)nc2ccccc2c1=O	none (no result: MEX-5 binding, EBV gp42 block)
CCOc1ncccc1C(=O)OCC(=O)N(CC(C)C)C1CCS(=O)(=O)C1 (stereo unspecified)	Bcl-xL primary 91
CC(=O)c1cc2c(O)c(O)ccc2o1	Bcl-xL primary 33.5
C/C(=N\O)C(C)(C)Nc1ccccc1F	none
COc1cc(C2C(C#N)=C(N)OC3=C2C(=O)CCC3)c([N+](=O)[O-])cc1OC (stereo unspecified)	GLD-1 TGE inh 98, eLon inh 50, MCL1 BIM primary 194, Bcl-xL primary 156, MEX-5 binding -63, EBV gp42 block 83
O=C(NNc1ccc([N+](=O)[O-])cc1)Nc1ccccc1	none (no result: EBV gp42 block)
COC(=O)c1ccc2c(c1)C(C)(C)C(/C=C/c1ccccc1O)=[N+]2C	GLD-1 TGE inh 40, MEX-5 binding inconclusive
CC1=C/C(=C\c2ccc(Br)o2)C(=O)O1	EBV gp42 block 51
Cc1nnc(NC(=O)CSc2nnc(Cc3cccn3C)n2-c2cccc(C)c2C)s1	Bcl-xL primary 104 (no result: eLon inh)
COc1ccc(N2CC(C(=O)NCCc3ccc(Cl)cc3)CC2=O)cc1 (stereo unspecified)	none (no result: EBV gp42 block)
CS(=O)(=O)N(CC(=O)Nc1ccccc1C(=O)N1CCCC1)c1ccccc1Br	none (no result: EBV gp42 block)
CC(=O)Nc1ccc(NC2=Nc3ccccc3N3C2=Nc2c(c(C)nn2-c2ccccc2)C3c2ccccc2)cc1 (stereo unspecified)	EBV gp42 block 70.8
NC(=O)NC(CC(=O)NNC(=O)c1cccs1)c1ccc(Cl)cc1 (stereo unspecified)	none (no result: MCL1 BIM primary, Bcl-xL primary, MEX-5 binding, EBV gp42 block)
Cc1c(N=C2N=C(NC(=O)c3ccc(F)cc3)c3ccccc32)c(=O)n(-c2ccccc2)n1C	EBV gp42 block 116
CCN(CC)c1ccc(N=Nc2nn(C)c(C)c2[N+](=O)[O-])cc1	none
COc1ccc(N(C(=O)CCl)C(C)(C(=O)Nc2c(C)cccc2C)c2ccccn2)cc1 (stereo unspecified)	MEX-5 binding -30
Cn1ccnc1Sc1nc2ccccc2nc1NS(=O)(=O)c1ccccc1	GLD-1 TGE inh 38.8, Bcl-xL primary 34.4
c1cnn(-c2cncc(-n3cccn3)n2)c1	none
CCCc1cc(=O)n2[nH]c(-c3ccc(Cl)cc3)cc2n1	none (no result: EBV gp42 block)
CN(C)c1ccc(/C=C/c2cc[n+](C)cc2)cc1	GLD-1 TGE inh 95
Cc1onc(-c2c(Cl)cccc2Cl)c1COC(=O)c1ccc(Cl)cc1	none
CC(=O)C(=Cc1ccc(-c2ccccc2)cc1)C(=O)c1ccccc1	none (no result: GLD-1 TGE inh, MCL1 BIM primary, Bcl-xL primary, MEX-5 binding, EBV gp42 block)
CC(c1nccs1)N(C)c1nc2nonc2nc1NC1CC1 (stereo unspecified)	Bcl-xL primary 32.6
C=CC1=C2C=C(C3CC3)N(CCCN(CC)CC)C=C2C(=O)C(C)(OC(=O)c2ccco2)C1=O (stereo unspecified)	Bcl-xL primary 41 (no result: EBV gp42 block)
COc1cccc(CN(C)C(=O)c2ccc3nccnc3c2)c1	MCL1 BIM primary 48, Bcl-xL primary 41
CCOC(=O)Cc1nc2ccccc2n(CC#N)c1=O	MEX-5 binding -33
O=S(=O)(Nc1ccc(S(=O)(=O)Nc2ncccn2)cc1)c1ccccc1	none (no result: EBV gp42 block)
COc1ccc(C2=CC(c3ccc(Cl)cc3)n3cnnc3N2)cc1OC (stereo unspecified)	GLD-1 TGE inh 44, MCL1 BIM primary 62, Bcl-xL primary 59, EBV gp42 block 55
COc1cccc(Cn2nc3c4cc(F)ccc4n(Cc4ccc(F)cc4)cc-3c2=O)c1	none (no result: EBV gp42 block)
Nc1ccc(S(N)(=O)=O)cc1N	Bcl-xL primary 33
CCC(C)N(C(=O)CSc1ccc(NC(C)=O)cc1)C1CCS(=O)(=O)C1 (stereo unspecified)	none
N#CC1=C(N)Oc2cc(N)ccc2C1c1ccc(F)cc1 (stereo unspecified)	none
CC[n+]1c(/C=C/c2ccc(OC)c(OC)c2)ccc2ccccc21	none (no result: EBV gp42 block)
O=C(OCc1nnc(-c2ccccc2)o1)c1cccc(-n2cnnn2)c1	none (no result: EBV gp42 block)
CCCN(CC(=O)Nc1ccccc1C)C(=O)/C=C/c1ccc(S(=O)(=O)N2CCCCCC2)cc1	none (no result: EBV gp42 block)

Screens (PubChem)
